# Test results taken from PubChem BioAssay AID1650 (Southern Research Specialized Biocontainment Screening …, 2009).
# Results with a measured potency or affinity are listed apart. Activity calls are given as the source filed them. No rule for the calls is given here.
# Experiment: host cell cytotoxicity of antiviral hits, dose response, cytotoxicity control for West Nile virus antiviral project, secondary assay (AID 1650)
# Settings: Mammalian host cell viability, cytotoxicity counter-screen; series mostly up to 10 µM
row,Compound,outcome
1,CN1CCN(c2nc(Nc3cccc(C(F)(F)F)c3)nc(N3CCOCC3)n2)CC1,inactive
2,O=C(O)C1CCCN1C(=O)c1cncc(Br)c1 (stereo not given),inactive
3,CN1CCN(c2nc(Nc3ccc(F)cc3)nc(Nc3ccc(F)cc3)n2)CC1,inactive
4,C=CCn1cc(C(=O)NCCOC)c(=O)c2cc(S(=O)(=O)N(CC)CC)ccc21,inactive
5,O=C(CCC1CCCC1)N=C1SC2CS(=O)(=O)CC2N1Cc1ccccc1 (stereo not given),inactive
6,CSc1cccc(NC(=S)N(CCCN2CCCC2)Cc2cccn2Cc2ccc(Cl)cc2)c1,inactive
7,CCOc1ccc2nc(N3CCCC(C(=O)NCCCN4CCCCC4)C3)sc2c1 (stereo not given),inactive
8,COC(=O)c1ccc(/C=C2/SC(=S)N(CCCC(=O)Nc3ccc(O)cc3)C2=O)cc1,inactive
9,O=C(Nc1cccnc1Cl)c1cc(-c2ccc(Cl)cc2)on1,inactive
10,CCn1cc(CNCc2cn(C)nc2-c2ccc(C3CCCCC3)cc2)cn1,inactive
11,Cc1cc(C)c(-c2csc(NC(=O)/C=C/c3cccs3)n2)c(C)c1,inactive
12,CCCCCCCCCc1nc2sc3c(c2c(=O)n1NC(=O)c1ccc([N+](=O)[O-])cc1)CC(C)(C)OC3,inactive
13,COc1ccc(-c2csc(NC3OC(=O)c4ccccc43)n2)cc1 (stereo not given),inactive
14,COc1ccc(C2c3[nH]c4ccccc4c3CCN2C(=O)c2ccccc2C(C)=O)c(F)c1 (stereo not given),inactive
15,N#Cc1c(N)nc2c3c(sc(=N)c2c1N)NC(=O)CC3c1ccccc1Cl (stereo not given),inactive
16,CCN(CCCNC(=O)c1cc2c(-c3cccc(OC)c3)nn(C)c2s1)Cc1ccccc1,inactive
17,CCCC1(c2ccccc2)NC(=O)N(CC(=O)Nc2sc(-c3ccccc3)cc2C(=O)OCC)C1=O (stereo not given),inactive
18,Cn1cc(CN2CCCC(C(=O)Nc3ccc(-c4cccc(F)c4)cc3)C2)cn1 (stereo not given),inactive
19,CCN(CC)CCCNC(=O)c1[nH]c2ccccc2c1Sc1ccc(Cl)cc1,inactive
20,COc1cc(CNC(C)(C)CO)cc(Br)c1OCc1ccc(Cl)cc1Cl,inactive

row,Compound,outcome
1,CC(C)C(C(=O)Nc1ncn[nH]1)N1C(=O)c2ccccc2C1=O (stereo not given),inactive
2,COc1cc(CNC(C)(C)CO)cc(Br)c1OCc1ccc(Cl)cc1,inactive
3,COc1ccc(-n2cc(CNCCCn3ccnc3)c(-c3cccc(F)c3)n2)cc1,inactive
4,CC(=O)N1CCN(CC(=O)Nc2c(Cl)ccc(C)c2Cl)CC1,inactive
5,CCOC(=O)c1c2c(n(C)c1COC)C(=O)C(=O)c1ccc(Br)cc1-2,inactive
6,O=C(NCCC1=CCCCC1)c1coc(=O)c(Br)c1,inactive
7,CCN(CC)CCCC(C)NC(=O)c1c(NC(=O)c2ccccc2)sc2c1CCCC2 (stereo not given),inactive
8,COc1ccc(-c2cc(C(=O)c3c(N)n(C)c(=O)n(C)c3=O)c3ccccc3n2)cc1OC,inactive
9,CN1CCN(C(=O)CCN2C(=O)/C(=C/c3ccccc3Cl)SC2=S)CC1,inactive
10,Cc1ccc(S(=O)(=O)c2c(N)n(CCCN(C)C)c3nc4ccccc4nc23)cc1,inactive
11,O=C1Nc2cc(C(=O)NCCCN3CCOCC3)ccc2S/C1=C/c1cccc(Cl)c1,inactive
12,CN1CCN(Cc2nc3ccccc3c(=O)n2Cc2nc(-c3ccccc3F)cs2)CC1,inactive
13,Cc1cc(N2CCN(C)CC2)nc2ccc(NC(=S)NCc3cccs3)cc12,inactive
14,O=S(=O)(/C=C/c1ccccc1)Oc1ccccc1,inactive
15,CC1CCN(CCc2nc3cc(NC(=O)COc4ccc(Cl)cc4)ccc3n2C)CC1,inactive
16,COc1cc(/C=C/C(=O)c2ccc(NS(=O)(=O)c3ccc(C)cc3)cc2)cc(OC)c1O,inactive
17,CCOc1ccc2nc(N3CCCC(C(=O)NCCCN4CC(C)CC(C)C4)C3)sc2c1 (stereo not given),inactive
18,COc1ccc(N2CCN(c3oc(-c4ccc(OC)c(OC)c4)nc3C#N)CC2)cc1,inactive
19,Cc1cc(F)ccc1N1CCC(N2CCN(C(C)C)C(CCO)C2)CC1 (stereo not given),inactive
20,CCN(CC)CCCNc1nc(-c2ccccc2)nc2ccccc12,inactive
